Assay [1] is described as follows: qHTS assay to identify small molecule agonists of the hypoxia (HIF-1) signaling pathway - cell viability counter screen (AID 1224844; calls by dose curve; also: nearly all actives have a fitted effect of over 50% in size; also: potency is read from the fitted curve at half-maximal effect). Summed up: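 HRE-bla ME-180 cells, 2,000/well in 0.5% dialyzed FBS medium, treated 17 h at 37C with compounds. Viability read in the same wells as the bla reporter, by CellTiter-Glo luminescence after 30 min at room temperature.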
On the technique in general: Quantitative high-throughput screening tests each substance at several concentrations.

Assay [2] can be described thus: qHTS assay to identify small molecule agonists of H2AX (AID 1224845; active = well fitted activation curve with a large enough effect in the signal ratio in the repeat runs, not every such curve was filed as active; the % refers to the signal ratio; also: potency is read from the fitted curve at half-maximal effect). Summed up: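 Wild-type CHO-K1 cells, plated overnight, exposed 3hr at 37C to 15 concentrations (0.76% DMSO final). Lysed, then HTRF anti-pH2AX (S139) cryptate and anti-H2AX-d2 antibodies, 24 hr room temperature; 665/620 nm emission read.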
Assay [3] in a line: qHTS assay to identify small molecule agonists of H2AX - cell viability counter screen (AID 1224847; calls by dose curve; also: nearly all actives have a fitted effect of over 30% in size; also: potency is read from the fitted curve at half-maximal effect). Summed up:
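We seed wild-type CHO-K1 cells overnight, treat them for 3 hr at 37C with compounds in 15-concentration series, and quantify remaining viability by CellTiter-Glo luminescence.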

Assay [4] can be described thus: qHTS assay to identify small molecule agonists of the estrogen related receptor (ERR) signaling pathway from Tox21 library (AID 1224849; calls by dose curve; also: nearly all actives have a fitted effect of over 15% in size). Particulars: ERR reporter cell line, ONE-Glo luciferase, 18 h; at 92.4 µM (top of the series) unless noted. Summed up: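 ERR reporter cells (NTP line) pre-incubated 6 hours at 37 C, then exposed to compounds for 18 hours at 37 C. ONE-Glo luciferase luminescence was read after 30 minutes at room temperature.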

Assay [5] is described as follows: qHTS RealTime-Glo MT Cell Viability Assay in HepG2 cells - 24 hour (AID 1224867). Also: nearly all actives have a fitted effect of over 50% in size. Also: potency is read from the fitted curve at half-maximal effect. The method in brief:
(§1)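 Viability was tracked continuously by NanoLuc luminescence from prosubstrate reduced by living HepG2 cells, at successive time points over 40 h of compound exposure. Cells with reagent were preincubated 5 h at 37 °C before compound addition.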

Assay [6] can be described thus: qHTS RealTime-Glo MT Cell Viability Assay in HEK293 cells - 32 hour (AID 1224868). Also: nearly all actives have a fitted effect of over 50% in size. Also: potency is read from the fitted curve at half-maximal effect. The method in brief: (§2)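 Viability tracked continuously by luminescence as live cells reduce a prosubstrate for NanoLuc; HEK293 cells preincubated 5 h, compound-treated at 37 C, and read at 0, 8, 16, 24, 32 and 40 h.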
Assay [7] can be described thus: A CellTox Green Cytotoxicity Assay to monitor cytotoxicity in HEK293 cells - 0 hour (AID 1224869). Also: nearly all actives have a fitted effect of over 50% in size. The method in brief: (§3)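 HEK293 cells, 600/well, were preincubated 5 hours and then exposed to compounds at 37 C for up to 40 hours. A cell-impermeant cyanine dye staining dead-cell DNA was read by fluorescence at 0, 8, 16, 24, 32 and 40 h time points.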
Assay [8] is described as follows: qHTS RealTime-Glo MT Cell Viability Assay in HepG2 cells - 40 hour (AID 1224870). Also: nearly all actives have a fitted effect of over 50% in size. Also: potency is read from the fitted curve at half-maximal effect. The method in brief:
(§4)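 HepG2 cells (600/well) mixed with RealTime-Glo MT reagent, settled 5 h at 37 C/5% CO2 before compound addition. Nonlytic NanoLuc luminescence from viable-cell prosubstrate reduction read repeatedly during 40 h treatment at 37 C.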

A short description of assay [9]: A CellTox Green Cytotoxicity Assay to monitor cytotoxicity in HEK293 cells - 40 hour (AID 1224871). Also: nearly all actives have a fitted effect of over 45% in size. Also: potency is read from the fitted curve at half-maximal effect. The method in brief:
as §3

A short description of assay [10]: qHTS RealTime-Glo MT Cell Viability Assay in HEK293 cells - 16 hour (AID 1224872). Also: nearly all actives have a fitted effect of over 50% in size. Also: potency is read from the fitted curve at half-maximal effect. The method in brief: as §2
The nature of assay [11]: qHTS RealTime-Glo MT Cell Viability Assay in HepG2 cells - 8 hour (AID 1224873). Also: nearly all actives have a fitted effect of over 55% in size. Also: potency is read from the fitted curve at half-maximal effect. Summed up:
as §4

A short description of assay [12]: qHTS RealTime-Glo MT Cell Viability Assay in HEK293 cells - 40 hour (AID 1224874). Also: nearly all actives have a fitted effect of over 50% in size. Also: potency is read from the fitted curve at half-maximal effect. Particulars: RealTime-Glo luminescence; max response: stronger effect = lower value. Summed up: (§5)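 600 cells/well were plated with the nonlytic NanoLuc/prosubstrate reagent, pre-incubated 5 h, then given 23 nL of compound in DMSO. Incubation at 37 C for 40 h, with luminescence from viable-cell-reduced substrate read repeatedly from 0 h.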

Assay [13] can be described thus: A CellTox Green Cytotoxicity Assay to monitor cytotoxicity in HEK293 cells - 24 hour (AID 1224875). Also: nearly all actives have a fitted effect of over 45% in size. Also: potency is read from the fitted curve at half-maximal effect. Summed up:
as §3

A short description of assay [14]: qHTS RealTime-Glo MT Cell Viability Assay in HepG2 cells - 32 hour (AID 1224877). Also: nearly all actives have a fitted effect of over 55% in size. Also: potency is read from the fitted curve at half-maximal effect. Summed up:
as §1

Assay [15] can be described thus: qHTS RealTime-Glo MT Cell Viability Assay in HEK293 cells - 0 hour (AID 1224880). Also: top concentration of the series differs between compounds; nearly all actives have a fitted effect of over 45% in size. Summed up: as §5
Assay [16] in a line: A CellTox Green Cytotoxicity Assay to monitor cytotoxicity in HepG2 cells - 16 hour (AID 1224876). Also: nearly all actives have a fitted effect of over 45% in size. The method in brief:
(§6)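 HepG2 cells, 600/well, preincubated 5 h with CellTox Green dye, then exposed to Tox21 compounds in DMSO at 37 C for up to 40 h. Dead-cell DNA fluorescence read at the indicated time point.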

Assay [17] is described as follows: A CellTox Green Cytotoxicity Assay to monitor cytotoxicity in HepG2 cells - 24 hour (AID 1224878). Also: nearly all actives have a fitted effect of over 45% in size. Also: potency is read from the fitted curve at half-maximal effect. The method in brief: as §6
The nature of assay [18]: A CellTox Green Cytotoxicity Assay to monitor cytotoxicity in HepG2 cells - 40 hour (AID 1224879). Also: nearly all actives have a fitted effect of over 40% in size. Also: potency is read from the fitted curve at half-maximal effect. Summed up:
as §6

Assay [19] in a line: qHTS assay to identify small molecule antagonists of the estrogen related receptor (ERR) signaling pathway from Tox21 library (AID 1224848). Also: nearly all actives have a fitted effect of over 50% in size. Also: potency is read from the fitted curve at half-maximal effect. Summed up: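 ERR reporter cell line (from NTP) seeded 2,000 cells/well, rested 6 h at 37 C/5% CO2, then pin-dosed with compounds in DMSO. After 18 h at 37 C, ONE-Glo added; luminescence read after 30 min at room temperature.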
Assay [20] in a line: qHTS assay to identify small molecule agonists of the hypoxia (HIF-1) signaling pathway (AID 1224846; active = well fitted activation curve with a large enough effect in the signal ratio in the repeat runs, not every such curve was filed as active; the % refers to the signal ratio). Summed up:
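HRE-bla ME-180 beta-lactamase reporter cells in medium with 0.5% dialyzed FBS, pre-incubated 5 h then exposed to compounds 17 h at 37C, 5% CO2; reporter induction read with CCF4-AM FRET substrate.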

A number with no mark means an inactive call. Results filed as inconclusive are left out. Activity calls are given as the source filed them. Unless noted, calls follow the shape of the dose curve; as a rule, active = well fitted curve in the direction sought with a large enough effect in the repeat runs; inconclusive = weak or mixed curves; inactive = no such curve, though single readings can be large; an effect the other way counts as inactive or inconclusive.
% is scaled to controls: 0 for no effect and ±100 for the full control effect.

In the case of `C#CC1(O)CCCCC1`, the Potency entry in assay [1], in assay [2], in assay [3], in [5], in assay [6] and in [7] was “inactive” in each case. Moreover, the Potency result in assay [8], in [9], in assay [10], in assay [11], in assay [13] and in assay [14] was “inactive” throughout. Further, the Potency entry in [15] is “inactive”. Moreover, the activity change, positive = activation in [4] is 1.06%. In addition, the max response in assay [12] was 19.4%.
For the molecule `CC(Cc1ccc(O)cc1)NCC(O)c1cc(O)cc(O)c1` (stereo not given), the Potency entry in [1], in assay [2], in assay [3], in assay [5], in [6] and in assay [7] was “inactive” each time. In addition, the Potency entry in assay [8], in assay [9], in assay [10], in [11], in assay [13] and in assay [16] was “inactive” in each case. Further, the Potency entry in [14], in [17], in assay [18] and in [15] was “inactive” in each case. The max response in assay [12] was 1.61%.
As for `CCC[CH2][Sn]([CH2]CCC)([CH2]CCC)[O][Sn]([CH2]CCC)([CH2]CCC)[CH2]CCC`, the Potency in assay [1] was 479 nM (active); in [2], 278 nM (active); in [3] it was 278 nM (active); in [19], 377 nM (active); in assay [5] it was 603 nM (active); in assay [6], 170 nM (active). In addition, the Potency in assay [8] is 537 nM (active); in assay [9], 302 nM (active); in [10] it was 214 nM (active); in assay [11], 956 nM (active); in [12], 151 nM (active); in [13] it was 427 nM (active). The Potency in [14], in [17] and in [18] was 537 nM (active) each time. Moreover, in [4], the activity change, positive = activation is -60.2% [at 8.39 µM]. Moreover, the cytotoxicity in [7] was 2.58% [at 6.97 µM].
Regarding `CN1CCc2cc3c(cc2C1O)OCO3` (stereo not given), the Potency result in assay [1], in [2], in assay [3], in assay [19], in assay [5] and in [6] was “inactive” each time. Further, the Potency result in assay [7], in [8], in assay [9], in assay [10], in [11] and in assay [13] was “inactive” in each case. The Potency entry in assay [16], in [14], in [17], in assay [18] and in [15] was “inactive” throughout. Also, in assay [4], the activity change, positive = activation is 0.659%. Moreover, in assay [12], the max response was 1.96%.
As to `CNC(=O)CSP(=O)(OC)OC`, the Potency entry in assay [1], in [2], in [3], in assay [5], in [6] and in assay [7] was “inactive” each time. For the same molecule, the Potency result in assay [8], in assay [9], in assay [10], in [11], in assay [13] and in assay [16] was “inactive” each time. Moreover, the Potency entry in assay [14], in assay [17], in assay [18] and in [15] was “inactive” each time. Besides, in assay [12], the max response is 5.27%.
Take `COP(=O)(OC)O/C(=C\Cl)c1cc(Cl)c(Cl)cc1Cl`: the Potency entry in assay [1], in assay [2], in assay [3], in [6], in assay [7] and in assay [9] was “inactive” each time. In addition, the Potency result in assay [10], in assay [13], in [16] and in [15] was “inactive” in each case. The activity change, positive = activation in [4] is -68.1%. Also, the max response in assay [12] is 0.507%.
Take `CCC(C)Nc1c([N+](=O)[O-])cc(C(C)(C)C)cc1[N+](=O)[O-]` (stereo not given): the Potency result in assay [1], in [2], in [19], in assay [5], in assay [6] and in assay [7] was “inactive” each time. Further, the Potency result in assay [8], in assay [9], in assay [11], in assay [13], in assay [16] and in [14] was “inactive” throughout. The Potency entry in assay [17], in assay [18] and in assay [15] was “inactive” throughout. For the same molecule, the activity change, positive = activation in [4] was 11.9%. Besides, the max response in [12] was -8.53%.
With `CCOP(=O)(OCC)Oc1nc(Cl)c(Cl)cc1Cl`, the Potency entry in [1], in assay [2], in assay [3], in [5], in assay [6] and in [7] was “inactive” in each case. Besides, the Potency entry in assay [8], in assay [9], in assay [10], in [11], in assay [13] and in assay [14] was “inactive” each time. The Potency entry in assay [17], in assay [18] and in assay [15] was “inactive” throughout. Further, the max response in assay [12] was -5.34%.
For the molecule `CCOP(=S)(OCC)SC(CCl)N1C(=O)c2ccccc2C1=O` (stereo not given), the Potency entry in assay [1], in [20], in [3], in [5], in [6] and in assay [7] was “inactive” each time. In addition, the Potency entry in [8], in [9], in assay [10], in assay [11], in assay [13] and in [16] was “inactive” throughout. Moreover, in [14], the Potency entry was “inactive”. The activity change, positive = activation in assay [4] was -14.9%. The max response in assay [12] is 6.49%.

The values are drawn from PubChem BioAssay (Tox21).
